Hits are enriched below; roughly 1.8% of the tested compounds scored in any of these assays.
PAD4 inh: human PAD4 inhibitors, primary screen, biochemical, fluorescence polarization, 1536-well format | recombinant PAD4, RCA probe fluorescence polarization | AID 485272, 2010 | Protein-arginine deiminase type-4 (Homo sapiens), Q9UM07 | inhibition, % at 6.36 µM | 330,000 compounds, 0.41% hits;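 active = percent inhibition above a cutoff equal to the mean of all tested compounds plus 3 SD, cut at about 15% in these data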
Target sequence (Q9UM07 whole entry, looked up): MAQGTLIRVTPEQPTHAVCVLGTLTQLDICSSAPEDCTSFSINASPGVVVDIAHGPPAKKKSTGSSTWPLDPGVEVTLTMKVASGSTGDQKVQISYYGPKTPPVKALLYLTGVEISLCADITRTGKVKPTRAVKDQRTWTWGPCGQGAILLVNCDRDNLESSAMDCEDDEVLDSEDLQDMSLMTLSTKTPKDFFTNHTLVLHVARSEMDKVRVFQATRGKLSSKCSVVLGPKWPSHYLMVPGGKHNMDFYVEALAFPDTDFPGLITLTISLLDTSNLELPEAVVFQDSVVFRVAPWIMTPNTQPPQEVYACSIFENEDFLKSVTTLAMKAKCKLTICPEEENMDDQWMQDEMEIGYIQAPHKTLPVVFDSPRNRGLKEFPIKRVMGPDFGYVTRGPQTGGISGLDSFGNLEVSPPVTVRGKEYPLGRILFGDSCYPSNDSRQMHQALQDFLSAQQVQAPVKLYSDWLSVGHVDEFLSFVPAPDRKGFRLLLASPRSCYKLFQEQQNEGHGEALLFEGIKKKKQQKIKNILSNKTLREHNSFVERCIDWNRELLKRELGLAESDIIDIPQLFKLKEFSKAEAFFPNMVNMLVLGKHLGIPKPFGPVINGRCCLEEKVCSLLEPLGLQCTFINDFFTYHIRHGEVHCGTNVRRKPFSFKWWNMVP
LYPLA2 counter: LYPLA2 inhibitors, primary screen, counter-screen for PME1 inhibitor project, biochemical, fluorescence polarization, FP-Rh probe ABPP; recombinant LYPLA2; inhibition, % at 5.9 µM; 320,000 compounds, 0.38% hits;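 active = inhibition above the screen-wide mean plus 3 SD, limit set per campaign, cut at about 26% in these data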
GSTO1 counter: inhibitors of recombinant GSTO1, primary screen, counter-screen for RBBP9 inhibitor project, biochemical, fluorescence polarization; activity-based probe fluorescence polarization; Glutathione S-transferase omega-1 (Homo sapiens), P78417; inhibition, % at 5.96 µM; 300,000 compounds, 1.1% hits;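 active = inhibition above the campaign mean inhibition plus 3 SD, cut at about 35% in these data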
PME-1 primary: PME-1 inhibitors via competitive probe labeling, primary screen, biochemical, fluorescence polarization, FP-Rh probe, HTS; Protein phosphatase methylesterase 1 (Homo sapiens), Q9Y570; recombinant PME-1; inhibition, % at 5.9 µM; 320,000 compounds, 0.53% hits; AID 2130, 2009;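 active = inhibition above the campaign mean of all compounds plus 3 SD, cut at about 26% in these data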;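 also: competitive labeling of PME-1 active site by serine hydrolase directed probe; inhibitors block probe labeling so polarization falls and inhibition rises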
Fam108B counter: mouse Fam108B serine hydrolase inhibitors, primary screen, counter-screen for RBBP9 inhibitor project, biochemical, fluorescence polarization | recombinant Fam108B, FP-Rh probe fluorescence polarization | inhibition, % at 9.51 µM | 300,000 compounds, 0.33% hits | AID 1947, 2009;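 active = inhibition above the screen mean inhibition plus 3 SD, computed separately per campaign, cut at about 18% in these data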;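 also: inhibitors lower polarization as less probe binds the enzyme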
LYPLA1 inh: LYPLA1 inhibitors, primary screen, counter-screen for PME1 inhibitor project, biochemical, fluorescence polarization, FP-Rh probe ABPP | Acyl-protein thioesterase 1 (Homo sapiens), O75608 | recombinant LYPLA1 | inhibition, % at 5.9 µM | 320,000 compounds, 0.16% hits;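 active = inhibition above the mean of all tested compounds plus 3 SD, set per campaign, cut at about 14% in these data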;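 also: inhibitors block serine hydrolase probe labeling of LYPLA1 so polarization falls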
PAD4 confirm: human PAD4 inhibitors, confirmation, biochemical, fluorescence polarization; shares compounds with PAD4 inh; recombinant PAD4, RCA probe fluorescence polarization; inhibition, % at 6.36 µM; 1,200 compounds, 28% hits; AID 488796, 2010;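 active = mean inhibition across replicates above the hit cutoff set by the earlier primary screen, cut at about 15% in these data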;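 also: inhibitors block active-site labeling by the probe so polarization falls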
Of the large screens only hits and unclear results are named; the others gave an inactive call (follow-up assays come after a bar, where shown).

NS(=O)(=O)c1ccc(N=Nc2c(=O)[nH]n3c(=O)c4c([nH]c23)CCCC4)cc1	none
Cc1nnc(N/N=C/c2cccc(OCc3ccc(Cl)c(Cl)c3)c2)n1N	PAD4 inh 33, GSTO1 counter 46 | PAD4 confirm inactive
Cc1cc2nc3c(=O)[nH]c(=S)[nH]c3nc2cc1NC(=O)C(F)(F)F	PAD4 inh 41 | PAD4 confirm 39
Cc1nnc(SC(=O)N2c3ccccc3Sc3ccccc32)s1	PAD4 inh 34 | PAD4 confirm inactive
CSCc1cccc(C(=O)OC(C)C(=O)Nc2c(C)n(C)n(-c3ccccc3)c2=O)c1 (stereo not drawn)	PAD4 inh 24 (no result: GSTO1 counter, Fam108B counter) | PAD4 confirm inactive
COc1ccc(/C=N/Nc2nncn2N)cc1Br	PAD4 inh 53 | PAD4 confirm inactive
COc1cc(C[C@@H](C)[C@@H](C)Cc2ccc(O)c(OC)c2)ccc1O	none (no result: LYPLA2 counter, GSTO1 counter, PME-1 primary, Fam108B counter, LYPLA1 inh)
COc1ccc2c(c1OC)C(=O)OC2C/C(=N\NC(N)=O)c1ccccc1 (stereo not drawn)	none
CCOC(=O)c1ccc(NS(=O)(=O)c2ccc3oc(=O)[nH]c3c2)cc1	none
COc1ccc(Cc2nnc(SCC(=O)c3ccccc3)o2)cc1	none
COC(=O)c1cc(NC(=O)Cc2ccc(OC)cc2)cc(C(=O)OC)c1	PAD4 inh 21 | PAD4 confirm 17
O=[N+]([O-])c1ccc2nc(-c3ccccc3)n(OCc3ccc(Cl)cc3)c2c1	PAD4 inh 84 | PAD4 confirm inactive
COc1ccc(CCNC(=O)c2c[nH]c3ccc(F)cc3c2=O)cc1OC	PAD4 inh 83 | PAD4 confirm inactive
CCCCCN1N=C(C)CC1=O	PAD4 inh 22 | PAD4 confirm inactive
COc1ccc(/C=C/C(=O)OCC(=O)c2c(N)n(C)c(=O)n(C)c2=O)c(OC)c1	PAD4 inh 19 | PAD4 confirm inactive
COC(=O)[C@@H]1C[C@]2(OC(=O)c3ccccc3)C=CC(=O)C[C@@H]2N1C(=O)OCc1ccccc1	PAD4 inh 19 | PAD4 confirm 22
CCOC(=O)CCN(Cc1sccc1C)S(=O)(=O)c1ccc(F)cc1	none
COc1ccc(S(=O)(=O)Nc2ccccc2C)cc1	PAD4 inh 75 | PAD4 confirm inactive
CS(=O)(=O)N1N=C(c2cccs2)CC1c1ccccc1 (stereo not drawn)	PAD4 inh 30 | PAD4 confirm inactive
Cc1noc(C)c1COc1ccc(C(=O)N2CCN(c3ccccc3F)CC2)cc1	none
CN(CC(=O)NCc1ccco1)CC(=O)Nc1c(Cl)cccc1Cl	none (no result: GSTO1 counter, Fam108B counter)
CC(CNC(=O)CN1C(=O)NC2(CCCCC2)C1=O)c1ccccc1 (stereo not drawn)	none (no result: GSTO1 counter, Fam108B counter)
CCOC(=O)c1ccc(S(=O)(=O)N2CCN(C/C=C/c3ccccc3)CC2)cc1	none (no result: LYPLA2 counter, GSTO1 counter, PME-1 primary, Fam108B counter, LYPLA1 inh)
CC1(c2ccc([N+](=O)[O-])cc2)Nc2ccccc2S1 (stereo not drawn)	PAD4 inh 17 | PAD4 confirm inactive
CC(C)(C)c1nn(-c2ccccc2)c2[nH]c(=O)c(CNc3ccc4c(c3)OCCO4)cc12	none
CC(NC(=O)c1c(O)c2ccccc2[nH]c1=O)c1ccccc1 (stereo not drawn)	PAD4 inh 16 | PAD4 confirm inactive
O=C(CCC(=O)Nc1nnc(C2CCCCC2)s1)Nc1ccc(F)cc1	none
C[C@H](CO)N1C[C@H](C)[C@@H](CN(C)S(C)(=O)=O)Oc2ccc(NS(=O)(=O)c3cn(C)cn3)cc2C1=O	none (no result: LYPLA2 counter, GSTO1 counter, PME-1 primary, Fam108B counter, LYPLA1 inh)
O=C(O)c1ccccc1SSc1ccccc1C(=O)O	PAD4 inh 45 | PAD4 confirm 38
COc1ccc(NC(=O)CN(C)CC(=O)NC2CCC(C)CC2)cc1 (stereo not drawn)	none (no result: GSTO1 counter, Fam108B counter)
Cc1nnc(N/N=C/c2ccccc2C(F)(F)F)n1N	PAD4 inh 18 | PAD4 confirm inactive
COc1cc2oc(=O)ccc2cc1[C@H](O)[C@@H](O)C(C)(C)O	PAD4 inh 45 (no result: GSTO1 counter, Fam108B counter) | PAD4 confirm inactive
COC(=O)N/N=C/c1cc(N=Nc2ccccc2)ccc1O	none
O=S(=O)(Nc1ccc(-c2csc(-c3ccccc3)n2)cc1)c1ccc(F)cc1	none
NC(=O)CN1CCOCCOCCN(CC(N)=O)CCOCCOCC1	none
Cc1nnc(N/N=C/c2cccc(C(F)(F)F)c2)n1N	PAD4 inh 35 | PAD4 confirm inactive
CC1CCCN(C(=O)c2ccc(NS(=O)(=O)c3cccc([N+](=O)[O-])c3)cc2)C1 (stereo not drawn)	none
Cc1oc2cc(O)ccc2c(=O)c1-c1nncn1-c1ccccc1	PAD4 inh 18 | PAD4 confirm 16
Cc1nn(CC(=O)N2CCN(Cc3ccccc3)CC2)c(=O)c2ccccc12	none
COC(=O)c1cnn(-c2ccccc2)c1C(OC)OC	PAD4 inh 18 | PAD4 confirm inactive
COc1ccc(N(C)S(=O)(=O)c2cccc(C(=O)OCC(=O)N3CC(C)CC(C)C3)c2)cc1 (stereo not drawn)	PAD4 inh 17 (no result: LYPLA2 counter, GSTO1 counter, PME-1 primary, Fam108B counter, LYPLA1 inh) | PAD4 confirm inactive
COc1ccc(C(=O)NC(=O)CSc2nc3nc(C)cc(C)n3n2)cc1	none (no result: LYPLA2 counter, GSTO1 counter, PME-1 primary, Fam108B counter, LYPLA1 inh)
O=C(COC(=O)Cn1cnc2ccccc21)Nc1ccc(OC(F)F)cc1	none (no result: LYPLA2 counter, GSTO1 counter, PME-1 primary, Fam108B counter, LYPLA1 inh)
O=C(C1CCOCC1)N1CCC(CO)(CCc2ccccc2)CC1	none
O=C(Cn1c(NCCO)nc2ccccc21)c1ccc(F)cc1	none
O=C(CN1CCN(c2ccccn2)CC1)Nc1ccc(Cl)c(C(F)(F)F)c1	none
COC(=O)Cn1c(=NC(=O)c2ccc(S(=O)(=O)N3CCOCC3)cc2)sc2cc(S(N)(=O)=O)ccc21	none
COc1cc(C=O)ccc1OCc1ccncc1	PAD4 inh 28 | PAD4 confirm inactive
COc1cc(/C=N/Nc2nncn2N)ccc1OCc1c(C)no[n+]1[O-]	PAD4 inh 45 | PAD4 confirm inactive
COc1ccccc1N1CCN(C(=O)CCC(=O)N2CCN(c3ccc(F)cc3)CC2)CC1	PAD4 inh 23 | PAD4 confirm inactive
CN(C)c1ccc(N=Cc2nc(-c3ccccc3)oc2O)cc1	none
CCc1nnc(N/N=C\c2ccc(OC(C)=O)c(OC)c2)n1N	PAD4 inh 25 | PAD4 confirm inactive
COCCn1c(=S)[nH]c2cc(OC)c(OC)cc2c1=O	PAD4 inh 43 | PAD4 confirm inactive
CC(Nc1cc(C)cc(C)c1)=[N+](C)CCNS(=O)(=O)c1ccc(Cl)cc1	none
N=C1c2ccccc2CN1NC(=O)COc1ccc(Cl)cc1	none
O=C(Nc1ccc(S(=O)(=O)Nc2ncccn2)cc1)c1ccc2ncsc2c1	PAD4 inh 18 | PAD4 confirm inactive
